# Compound activity: PubChem BioAssay, several laboratories
# PP5 primary = PP5 (human) phosphatase inhibition; P53041; purified PP5c, OMFP substrate fluorescence; inhibition, % at 6.7 µM; actives 0.18% (n = 320,000); AID 1987;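 active means inhibition above the campaign's mean inhibition across all tested compounds plus 3 SD, cut at about 9.5% in these data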;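 further: 0% = DMSO only and 100% = 100 µM cantharidin control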
# PG9 binder = small molecules binding HIV-1 gp120 antibody PG9 | actives 0.43% (n = 360,000) | AID 624416 | inhibition, % at 6.7 µM | TR-FRET gp120-PG9 antibody binding; in the data active means inhibition above about 8.5%
# PP1 counter = counter-screen for PP5 inhibitors: inhibitors of human PP1-alpha; P62136; purified PP1alpha, OMFP fluorescence; inhibition, % at 6.7 µM; actives 0.9% (n = 320,000); AID 2235;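 active means inhibition above the mean inhibition of all tested compounds plus 3 SD, computed separately for each screening campaign, cut at about 15% in these data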
# Target sequence (P62136 whole entry, looked up): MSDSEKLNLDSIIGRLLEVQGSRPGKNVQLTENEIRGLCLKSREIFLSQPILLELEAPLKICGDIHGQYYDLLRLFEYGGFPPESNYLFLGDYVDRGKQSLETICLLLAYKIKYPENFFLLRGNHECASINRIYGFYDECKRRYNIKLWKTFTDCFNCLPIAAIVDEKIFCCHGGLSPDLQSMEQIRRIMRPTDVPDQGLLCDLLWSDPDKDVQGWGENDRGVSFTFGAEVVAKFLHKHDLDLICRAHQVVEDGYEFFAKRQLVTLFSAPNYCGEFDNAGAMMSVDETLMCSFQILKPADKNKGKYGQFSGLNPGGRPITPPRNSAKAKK
# Rev-erbA mod = Rev-erb alpha (human) modulation; Rev-erbα–FITC-DNA binding, fluorescence polarization, 90 min; activity, % at 10 µM; actives 0.79% (n = 370,000); AID 1259318;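 active means activity above about 14%, limit read from the data; passing the limit was not always enough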;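 further: 0% = DMSO wells with 35 nM protein and 100% = DMSO wells with 750 nM protein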
# proKLK7 act = activators of human kallikrein-7 zymogen; actives 0.9% (n = 370,000); P49862; purified proKLK7, EDANS-DABCYL substrate fluorescence; 100% is mature enzyme control, 0% vehicle; activation, % at 7 µM;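 active means activation above the mean of all tested compounds plus 3 SD, computed per campaign excluding outliers beyond control limits, cut at about 13% in these data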
# Target sequence (P49862 whole entry, looked up): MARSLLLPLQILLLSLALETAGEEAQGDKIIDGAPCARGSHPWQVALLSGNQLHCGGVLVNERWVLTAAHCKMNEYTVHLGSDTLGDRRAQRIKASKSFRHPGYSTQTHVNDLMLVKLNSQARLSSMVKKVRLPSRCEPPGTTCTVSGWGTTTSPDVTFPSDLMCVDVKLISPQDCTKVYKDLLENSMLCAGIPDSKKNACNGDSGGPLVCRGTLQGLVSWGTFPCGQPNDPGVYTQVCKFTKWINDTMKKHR
# GASC-1 inh = human JMJD2C demethylase inhibition. actives 0.069% (n = 330,000). GST-JMJD2C(1-420) H3K9me3 demethylation, DELFIA europium. AID 2099. inhibition, % at 2.35 µM;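 active means more than half of a compound's replicate wells show inhibition beyond 50%, single wells judged on their own value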;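 further: signal counts dimethyl H3K9 product captured on neutravidin plate; 0% = median of DMSO wells and 100% = 0.3 times that DMSO median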
# PP1 inh confirm = human PP1 phosphatase inhibition, confirmation; inhibition, % at 6.7 µM; purified PP1alpha, OMFP substrate fluorescence; actives 52% (n = 1,900); shares compounds with PP1 counter;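 active means mean PP1 inhibition above a set limit taken from the earlier primary screen, cut at about 15% in these data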
# PP5 inh counter = inhibits human PP5 phosphatase in PP1 counter-screen. purified PP5c, OMFP fluorescence. actives 4% (n = 1,900). shares compounds with PP1 counter. AID 2360. inhibition, % at 6.7 µM;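 active means mean PP5 inhibition over triplicate wells above about 9.5% taken from the earlier PP1 screen, limit read from the data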
# Numbers without * were called inactive; · = no result given. An excerpt weighted towards active compounds, which were near 2.8% of everything screened.
SMILES,PP5 primary,PG9 binder,PP1 counter,Rev-erbA mod,proKLK7 act,GASC-1 inh,PP1 inh confirm,PP5 inh counter
Nc1ncnc(N)c1NC(=O)c1ccccc1,·,-1,·,-1,1,·,·,·
CC(c1ccccc1)N1CC[C@H]2C=CC[C@@H](C(=O)Nc3cccc(Cl)c3)[C@H]2C1=O (stereo partly drawn),·,·,·,1,·,·,·,·
Cc1ccc(C(=O)OCC(=O)c2ccc(S(=O)(=O)N3CCCCC3)cc2)o1,2,1,66*,-5,0,6,0,-2
Cc1cc(N2CCC(C)CC2)nc2ccccc12,·,·,·,-2,·,·,·,·
Cc1ccc(Cn2nc(C)c(NC(=O)c3cc(-c4ccc5c(c4)OCO5)on3)c2C)cc1,2,-2,24*,0,0,-21,37*,-4
O=C(CSc1nc2ccc(NC(=O)CSc3nnnn3-c3ccccc3)cc2s1)Nc1ccccc1,3,-1,20*,10,0,-29,26*,-2
Cc1cc(C)c2oc(C(=O)Nc3ccc(S(=O)(=O)Nc4nccs4)cc3)cc(=O)c2c1,4,0,7,-6,0,8,·,·
Cc1ccc(S(=O)(=O)N2CC3(COC(C)(C)OC3)C[C@H]2CON2C(C)(C)CCCC2(C)C)cc1,·,·,·,-1,·,·,·,·
O=C(CCn1nnc2ccccc21)N1CCN(c2cccc(C(F)(F)F)c2)CC1,·,·,·,5,0,·,·,·
CCCCN1CCN(C(=O)c2cn(C(C)c3ccccc3)nn2)CC1 (stereo not drawn),·,·,·,-1,-1,·,·,·
Cc1ccc(NC(=O)C2C3CCC(O3)C2C(=O)O)cc1Cl (stereo not drawn),75*,-1,75*,-5,0,11,12,25*
CC(C)C[C@H](NC(=O)c1nc[nH]c1C(=O)NC(c1ccccc1)c1ccccc1)C(=O)OCc1ccccc1,2,-1,19*,2,0,1,11,3
O=C1N[C@@H](Cc2ccccc2)C(=O)N2[C@H]1C[C@]1([C@]34C[C@H]5C(=O)N[C@@H](Cc6ccccc6)C(=O)N5[C@H]3N(S(=O)(=O)c3ccccc3)c3ccccc34)c3ccccc3N(S(=O)(=O)c3ccccc3)[C@H]21,1,-1,30*,1,0,4,23*,-4
Cc1cccc(OCCn2c(NC(=O)c3ccco3)nc3ccccc32)c1,3,2,20*,-2,-1,2,3,7
Cc1ccc(-c2c(C(=O)NCC(C)C)oc(=O)c3ccccc23)cc1,·,·,·,-3,0,·,·,·
Cc1ccc(OCC(=O)OC(C)CN2CCCCC2)cc1 (stereo not drawn),0,3,-2,-1,-1,2,·,·
O=C(CSc1nnc2ccc(-c3ccccn3)nn12)Nc1ccc(F)cc1,·,0,·,4,0,·,·,·
O=C(COc1ccc(F)cc1Cl)Nc1nc(-c2ccccn2)cs1,1,-1,42*,1,-1,5,43*,-2
COc1ccc(/C=C/C(O)=C2/C(=O)N(C)C3(C)CC2c2ccccc2O3)cc1 (stereo not drawn),2,0,1,-5,0,-13,·,·
CC1CCCN(C(=O)c2ccc3c(=O)n4nc(Nc5ccccc5)sc4nc3c2)C1 (stereo not drawn),·,-1,·,-7,0,·,·,·
COC(=O)c1ccc2nc(-c3ccco3)c(Cc3ccsc3)n2c1,·,-1,·,0,-1,·,·,·
O=C(COC(=O)/C=C/c1ccc(Br)o1)Nc1ccc2[nH]c(=O)[nH]c2c1,3,-1,21*,-4,0,1,25*,3
COc1ccccc1Cn1c(=S)[nH]c2ccc(Br)cc2c1=O,0,-3,1,11,0,6,·,·
N#CC1=C(N)SC(N)=C(C#N)C1c1ccc(C(F)(F)F)cc1,6,·,39*,·,·,-14,4,-5
Cc1cc(C)c2nc(NNC(=O)c3ccc(S(=O)(=O)N4CCc5ccccc5C4)cc3)sc2c1,1,-2,22*,6,-1,46,27*,1
SMILES,PP5 primary,PG9 binder,PP1 counter,Rev-erbA mod,proKLK7 act,GASC-1 inh,PP1 inh confirm,PP5 inh counter
O=C(NCc1ccccc1)c1nc2c(nnn2Cc2cccc(Cl)c2)c(=O)[nH]1,-3,-2,21*,-5,0,7,14,-3
Cc1c(CCOC(=O)C23CC4(C)CC(C)(CC(C)(C4)C2)C3)sc[n+]1CC(=O)c1ccccc1,4,-1,21*,4,1,9,-1,5
Cc1ccc(C(=O)N/C(=C/c2ccc(-c3cc(C(F)(F)F)ccc3Cl)o2)C(=O)NCc2cccnc2)cc1,3,0,22*,-8,-5,-4,13,3
O=[N+]([O-])c1cc(CN2CCCC2)c2cccnc2c1O,3,·,18*,·,·,8,5,-1
C#CCN(Cc1ccco1)C(=O)c1nnc2c3cc(OC)ccc3n(S(=O)(=O)c3ccc(OC)cc3)c2n1,·,6,·,-18,-1,·,·,·
COc1ccc(-c2csc(NC(=O)CCN3C(=O)C4CC=CCC4C3=O)n2)cc1OC (stereo not drawn),6,-1,26*,4,0,4,-4,-2
Cc1ccc(S(=O)(=O)N(CC(=O)N/N=C/c2ccccc2C(=O)O)c2cc(Cl)cc(Cl)c2)cc1,1,0,19*,-2,0,16,19*,1
O=c1cc(-c2ccco2)nc(SCc2cccc(Cl)c2)[nH]1,2,-1,18*,-7,0,-4,12,1
COC(=O)[C@@]12CCCCC3=C1N(CCC3)C(=O)[C@H]2CC(=O)NCC12CC3CC(CC(C3)C1)C2,·,·,·,6,0,·,·,·
